Experimental findings from PubChem BioAssay (NCATS) are described below.

SMILES strings stand for the structures. Inconclusive results are not listed. A number with no mark means an inactive call. Active and inactive are the calls of the source. Calls follow the shape of the dose curve; as a rule, active = well fitted activation curve with a large enough effect; inconclusive = small, poorly fitted or top-dose-only effect; inactive = no such curve, though single readings can be large or run the other way.
Potency is read from the fitted curve at half-maximal effect.

Chain of Arylsulfatase A (Homo sapiens) (P15289 whole entry, looked up): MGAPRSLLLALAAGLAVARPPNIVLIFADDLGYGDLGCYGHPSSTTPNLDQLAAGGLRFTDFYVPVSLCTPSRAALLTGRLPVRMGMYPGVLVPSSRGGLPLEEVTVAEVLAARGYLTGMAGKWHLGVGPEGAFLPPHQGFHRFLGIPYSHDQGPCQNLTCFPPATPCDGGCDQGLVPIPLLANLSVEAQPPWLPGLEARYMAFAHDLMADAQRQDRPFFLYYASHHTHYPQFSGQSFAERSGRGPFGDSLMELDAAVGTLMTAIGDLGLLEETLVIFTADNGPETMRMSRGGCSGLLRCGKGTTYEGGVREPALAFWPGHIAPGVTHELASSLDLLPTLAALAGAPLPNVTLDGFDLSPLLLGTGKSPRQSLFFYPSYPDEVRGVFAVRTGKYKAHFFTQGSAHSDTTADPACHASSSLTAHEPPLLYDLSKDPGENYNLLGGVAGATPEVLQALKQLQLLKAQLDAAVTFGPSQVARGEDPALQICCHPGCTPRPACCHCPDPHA

For this assay, the target named is Arylsulfatase A (Homo sapiens) (UniProt P15289). As to the kind of experiment: qHTS screen for enhancers of Arylsulfatase A (ASA1): LOPAC Validation Assay (AID 720538). As to activity change, positive = activation: 0% is about no effect. The settings on record: ASA enzyme activity, LOPAC qHTS enhancer assay; series mostly up to 57.5 µM; activity change, positive = activation: at the top concentration. The text has this:
Lysosomal storage diseases (LSDs) are caused by genetic mutations in genes encoding proteins important for normal lysosomal function. In affected patients, symptoms are usually not manifested unless the mutations result in more than 90% reduction of enzymatic activity of a specific lysosomal enzyme. […] Small molecules could function as enzyme enhancement agents by binding to and stabilizing mutant misfolded proteins in the endoplasmic reticulum (ER), allowing them to evade the ER associated degradation (ERAD), and eventually reach the lysosome. Moreover, small molecules is hypothesized to be able to enhance the residual activity of deficient lysosomal enzyme by either interacting directly with the mutant enzyme or indirectly by acting in different cellular pathways; resulting to increased levels of the mutant and partially functional protein in the lysosomal compartment.
A cell based assay in 1536 well plate format was developed to evaluate activity of the lysosomal sulfatase ASA1 enzyme. ASA1 is deficient in metachromatic leukodystrophy (MLD), an LSD characterized by progressive neurodegeneration for which specific treatment is not available. Compounds that are active may therefore have some therapeutic application for this disease. This assay was used to validate the ASA1 qHTS using the Sigma LOPAC library. In this assay increase in signal = enhanced ASA1 activity. Activation is the desired outcome for this assay.
NIH Chemical Genomics Center [NCGC]
NIH Molecular Libraries Probe Centers Network [MLPCN]
Assay Submitter (PI): Gustavo Maegawa, Johns Hopkins University School of Medicine
[2] Gieselmann V, et al. Acta Paediatr Suppl. 2008; 97: 15-21
Four microliter (~8,000 cells/well) of SV40-transformed skin fibroblasts from an MLD patient (ASA-I179S) were seeded into a 1,536 solid white plate. Cells were left to adhere for 6 hrs, followed by addition of 23 nL of compounds. Cells were incubated with compounds for 48h at 37 degree C and 5% CO2. Four microliter of 1 mM pNCS substrate/lysis buffer (0.5mM pNCS final concentration) was added and incubated for 14h at room temperature. To stop the reaction, […] of 5 N of NaOH (1N NaOH final concentration) was then added and fluorescence was measured using the ViewLux plate reader (Ex=525 nm; Em=598 nm).
A general note: In qHTS, concentration-response curves come from the screen itself.
Turning to `C#CCn1c(=O)c2c(ncn2C)n(C)c1=O`, the “activity change, positive = activation” value was 8.02%.

Regarding `N[C@@H](Cc1ccc(O)c(I)c1)C(=O)O`, the result was inactive.

`CC(C)(CO)Cc1cc(C(C)(C)C)c(O)c(C(C)(C)C)c1`: the “activity change, positive = activation” value is -9.98%.

On to `O=C1C2C=CC=CC2=NC(=S)N1CCN1CCC(=C(c2ccc(F)cc2)c2ccc(F)cc2)CC1` (stereo not given), for which the result was inactive.

As to `C/C(=C\c1ccc(C(=O)O)cc1)c1ccc2c(c1)C(C)(C)CCC2(C)C`, the “activity change, positive = activation” value is -0.761%.

Turning to `CC(=O)O[C@H]1Cc2ccccc2N(C(N)=O)c2ccccc21`, the “outcome” value is “inactive; inhibitor; fitted 0.4256 uM”.

`O=C(O)C1=CCCN(CCON=C(c2ccccc2)c2ccccc2)C1`: the “outcome” value was “inactive; inhibitor; fitted 0.0536 uM”.

With `CC(N)=O`, the result was inactive.

Turning to `CCCOC(=O)c1c(-c2ccccc2)nc(CC)c(C(=O)SCC)c1CCC`, the result was inactive.

Take `CC1=C(/C=C/C(C)=C/C=C/C(C)=C\C(=O)O)C(C)(C)CCC1`: the “activity change, positive = activation” value was 18.8%.

For the compound `CSC(N)=NCCC[C@H](N)C(=O)O`, the “activity change, positive = activation” value was -47.1%.

For `COC(=O)[C@H](NC(=O)c1cc(-c2ccccc2)nc2ccccc12)c1ccccc1`, the “activity change, positive = activation” value was 4.29%.

Take `Nc1ncnc2c1ncn2C1CCCO1` (stereo not given): the Potency was 2.69 µM (active).

As for `CCc1ccc2c(-c3cccc(Cl)c3)nc(=O)n(CC)c2n1`, the “activity change, positive = activation” value is -38.2%.

As to `COCc1nc2c([nH]1)c(=O)n(C)c(=O)n2CC(C)C`, the result was inactive.

Take `Fc1ccc(CN(C2=NCCN2)c2c(Cl)cccc2Cl)cc1`: the “activity change, positive = activation” value is -2.08%.

Turning to `CCCCCCN(CCCCCC)C(=O)Cc1c(-c2ccc(F)cc2)[nH]c2ccccc12`, the “activity change, positive = activation” value was -8.2%.

For the compound `CC1=C(C(=O)O)N2C(=O)[C@@H](NC(=O)C(N)C3=CCC=CC3)[C@H]2SC1` (stereo not given in full), the “activity change, positive = activation” value was 3.35%.

In the case of `Brc1c(Br)c(Br)c2[nH]cnc2c1Br`, the “outcome” value was “inactive; inhibitor; fitted 8.4921 uM”.

As to `CN1CCN(c2nc3cc(C(F)(F)F)ccc3n3cccc23)CC1`, the result was inactive.

On to `c1ccc2nc(C3=NCCN3)ccc2c1`, for which the outcome was inactive.

For `C[C@H](O)C(=O)C1=Nc2c(nc(N)[nH]c2=O)NC1`, the “activity change, positive = activation” value was -8.78%.

On to `CNc1ncnc2c1ncn2[C@H]1C[C@H](OP(=O)(O)O)[C@@H](COP(=O)(O)O)O1`, for which the result was inactive.

Consider `N#Cc1cc2nc(O)c(O)nc2cc1[N+](=O)[O-]`, for which the “activity change, positive = activation” value is -9.64%.

On to `c1ccc2c(c1)CCC[C@H]2Nc1nc2ccccc2[nH]1`, for which the “activity change, positive = activation” value is 6.97%.

Consider `CN1CCc2cc(Cl)c(O)cc2[C@@H](c2ccccc2)C1`, for which the “activity change, positive = activation” value is -51.9%.

Take `CCCn1c(=O)c(C)cn2nc(N)nc12`: the “activity change, positive = activation” value was -11%.

For the compound `Oc1ccc(Cn2cc[nH]c2=S)cc1`, the outcome was inactive.

As to `NC1C=CC=C(C(=O)O)C1` (stereo not given), the “activity change, positive = activation” value is -12.8%.

`COc1ccc(NC(=O)c2ccc(-c3ccc(-c4noc(C)n4)cc3C)cc2)cc1N1CCN(C)CC1`: the outcome was inactive.

With `Cn1cc(C(=O)OCC2CCN(CCNS(C)(=O)=O)CC2)c2ccccc21`, the outcome was inactive.

Regarding `Nc1ccc(N2C(=O)c3ccccc3C2=O)c(Cl)c1`, the result was inactive.

Regarding `CNCCc1cnc(CCC(c2ccccc2)c2ccccc2)[nH]1`, the “activity change, positive = activation” value is 6.83%.

As for `S=C(S)N1CCCC1`, the outcome was inactive.

As to `N[C@@H](CCC(=O)N[C@H](CSN=O)C(=O)NCC(=O)O)C(=O)O`, the result was inactive.

For the compound `COc1cc(C(O)C(=O)O)ccc1O` (stereo not given), the outcome was inactive.

For `N#CC(C#N)=C(N)/C(C#N)=C/c1ccc(O)cc1`, the “activity change, positive = activation” value was -38.2%.

With `CNCCNS(=O)(=O)c1cccc2cnccc12`, the outcome was inactive.

For `N[C@H](C(=O)O)c1cc(O)cc(O)c1`, the “activity change, positive = activation” value is 12.7%.

For `CCCCOC(=O)NS(=O)(=O)c1sc(CC(C)C)cc1-c1ccc(Cn2c(CC)nc3c(C)cc(C)nc32)cc1`, the outcome was inactive.
